# According to PubChem BioAssay (NCI):
# This is part of a sample that, as a whole, favours compounds with a hit. Of some 83,000 tested, about 20% had one in any assay.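 Note: values are percent growth. 100 is the growth of untreated cells, values between 100 and 0 indicate rising inhibition; between -100 and 0 indicates cell death.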 Values without a mark were called inactive. Calls of active or inactive are those of the source. How the source made its calls: active means growth percent below 10; inactive means the rest.
# Test system: MDA-MB-468 breast
# Test: NCI-60 one-dose screen, 48 h (100 = growth as untreated, 0 = no growth, -100 = all killed)
# Conditions: 10 µM unless noted
row,SMILES,growth
1,CN1CCN(Cc2ccc(NC(=O)c3ccc(C#N)c(C#Cc4cnc(N)c5ncccc45)c3)cc2C(F)(F)F)CC1,98%
2,COc1cc(C2CC(=O)Nc3n[nH]c(-c4ccccc4)c32)cc(OC)c1OC (stereo not drawn),38.5%
3,O=C1Nc2ccc(F)cc2/C1=C\c1c(-c2ccccc2)nc2ccccn12,35.6%
4,COc1cc(/C=C/c2c(C(C)=O)c(C)nc3ccccc23)cc(OC)c1OC,-4.86% (active)
5,Cc1cc(Nc2nc(N[C@@H](C)c3ncc(F)cn3)ncc2Cl)n[nH]1,100%
6,O=C(CC12CC3CC(CC(C3)C1)C2)NCCOCCOCCOCCNC(=O)c1cc2c(o1)C(=O)c1ccccc1C2=O,-34.8% (active)
7,CC(C)(C)Nc1nc2c(OCCc3ccccc3)cccn2c1-c1ccc([N+](=O)[O-])cc1,-19.5% (active)
8,COC(=O)/C=C\C(=O)OC,112%
9,Cc1cc(-c2ccccc2)cc(SC#N)[n+]1[O-],34.8%
10,COc1ccc(-c2nn(-c3cccc(NC(=O)Nc4ccc(Cl)c(C(F)(F)F)c4)c3)cc2-c2ccncc2)cc1Cl,23.1%
11,COc1ccc(-c2nc3cccc(O)c3c(=O)n2Cc2ccccc2)cc1COc1ccc(NC(C)=O)cc1,71.9% [3 µM]
12,Cc1ccc2c(c1)Oc1nc(N)c(C#N)c(N)c1C2Sc1ccc(F)cc1 (stereo not drawn),-72.6% (active)
13,C=C(C)[C@@H]1CC[C@]2(CN)CC[C@]3(C)[C@H](CC[C@@H]4[C@@]5(C)CCC(=O)NC(C)(C)[C@@H]5CC[C@]43C)[C@@H]12,35.5%
